An excerpt weighted towards active compounds, which were near 7.3% of everything screened.
AmpC inh detg = blocks E. coli AmpC beta-lactamase in detergent assay. AmpC hydrolysis of nitrocefin, absorbance 480 nm, 0.01% Triton. actives 0.041% (n = 370,000). Potency, µM (doses to about 114 µM), without a hit: top-dose activity change, negative = inhibition, hits mostly inhibitors. P00811;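 also: potency is read from the fitted curve at half-maximal effect; 0% = no-compound wells and -100% = no-enzyme wells; nearly all actives have a fitted effect of over 25% in size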
Target sequence (P00811 whole entry, looked up): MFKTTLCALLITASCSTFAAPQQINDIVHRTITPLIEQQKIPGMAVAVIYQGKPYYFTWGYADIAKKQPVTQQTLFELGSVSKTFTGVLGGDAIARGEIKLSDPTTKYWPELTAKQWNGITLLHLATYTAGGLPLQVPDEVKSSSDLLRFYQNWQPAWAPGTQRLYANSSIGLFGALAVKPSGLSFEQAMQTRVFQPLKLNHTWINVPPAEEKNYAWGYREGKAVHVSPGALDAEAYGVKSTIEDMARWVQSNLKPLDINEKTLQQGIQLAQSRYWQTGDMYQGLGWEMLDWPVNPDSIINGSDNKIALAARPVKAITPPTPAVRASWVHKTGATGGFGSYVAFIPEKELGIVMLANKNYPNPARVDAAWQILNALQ
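20 mM phosphate pH 7.0 + 0.01% (detergent screen) or 0.0001% Triton X-100; 5.3 nM AmpC reagent; cpd preinc 15 min RT; nitrocefin (800 uM stock) to start; A480 q20 s × 4 min; Activity was normalised to no-enzyme and no-compound control wells.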
AmpC no deterg = AmpC beta-lactamase inhibition without detergent | P00811 | AmpC nitrocefin hydrolysis, absorbance 480 nm, 0.0001% Triton | Potency, µM (titrated, usually from 57.1 µM), for the others: at the top dose activity change, negative = inhibition, hits mostly inhibitors | actives 0.52% (n = 330,000) | AID 485341;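 also: potency is read from the fitted curve at half-maximal effect; plate controls were no compound for no effect and no enzyme for full effect; nearly all actives have a fitted effect of over 20% in size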
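AmpC (5.3 nM in the dispensed reagent) in 20 mM phosphate pH 7.0 with 0.01% (detergent screen) or 0.0001% Triton X-100 was preincubated with compounds for 15 min at room temperature. Nitrocefin was then added from an 800 uM solution, and hydrolysis was followed at 480 nm.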
HCV inhibitor = blocks hepatitis C virus | actives 3.4% (n = 340,000) | Potency, µM (highest dose often 41.8 µM), without a hit: at the top dose activity change, negative = inhibition, most hits filed as inhibitors | AID 651820 | Huh7.5.1 HCVcc-Cre infection, luciferase reporter, 44 h; also: potency is read from the fitted curve at half-maximal effect
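Compounds are dispensed onto cells plated 4 h earlier at 1,000 per well, with HCVcc-Cre virus (about 0.5 moi) added next. Following 44 h of culture, luminescent signal is measured for 15 sec after 15 min with substrate at room temperature.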
HCMV inh = inhibitors of human cytomegalovirus; HFF cells, HCMV-luciferase reporter, 72 h; stronger effect = lower value; activity change, negative = inhibition, % at 57.5 µM; actives 4.5% (n = 410,000); in the data active = activity change below about -60%; inconclusive = no clear call, values can overlap the other calls; inactive = above about -39%
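Screen run at 2 compound doses on HFFs infected with reporter HCMV, MOI 1 PFU/cell. Luciferase activity from cell lysates at 72 h post infection gave inhibition relative to buffer-only and Salinomycin wells.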
FMDV inh = antivirals against foot and mouth disease virus. Potency, µM (series often up to 57.9 µM), inactives show at the highest dose activity change, negative = inhibition, usual class: inhibitors. actives 1.2% (n = 410,000). FMDV antiviral cell-based qHTS; calls by dose curve; tested in HEK293T cells; also: read-out not given here; potency is read from the fitted curve at half-maximal effect; nearly all actives have a fitted effect of over 45% in size
An asterisk follows results filed as active; u = inconclusive; x = not tested or not shown; ! = not active in a repeat; [ ] = dose if it differs, or a comment. Unless noted, calls follow the shape of the dose curve; as a rule, active = well fitted curve in the direction sought with a large enough effect; inconclusive = small, poorly fitted or top-dose-only effect, or another doubt; inactive = no such curve, though single readings can be large; an effect the other way counts as inactive or inconclusive. Unless noted, % is scaled to controls: 0 for no effect and ±100 for the full control effect.

SMILES | AmpC inh detg | AmpC no deterg | HCV inhibitor | HCMV inh | FMDV inh
Cc1cc(C(=O)CSc2nc(N)cc(N)n2)c(C)n1CC1CCCO1 (stereo not given) | x | -18% | -24% | -25 | -1%
Cc1ccc(S(=O)(=O)NC(C)(C)CSc2nnc(Nc3ccccc3)s2)cc1 | -10% | -41% | 18µM* | -25 | u
CCC(=O)Nc1ccc(NC(=S)NC(=O)/C=C/c2ccco2)cc1 | -23% | -40% | -7% | 77 | -18%
Clc1ncccc1OCc1ccccc1 | x | x | 7% | -18 | 53%
COc1ccc(Sc2nc(-c3ccccn3)ncc2OC)cc1 | u | 94% | u | u | -21%
Cc1ccc(NC(=O)CSCC(=O)Nc2cccc(S(=O)(=O)N3CCCCCC3)c2)cc1 | -7% | -13% | 13µM* | -39 | -30%
COc1ccc2ccccc2c1/C=N/NC(=O)c1cccc(C)c1 | x | x | 11µM* | 7 | -7%
CN(Cc1nccs1)C(=O)c1cc(COc2cccc3cnccc23)on1 | 0% | 5% | 6.3µM* | -75* | u
O=c1c(-c2cccs2)cc(-n2c(=O)[nH]c3ccccc32)cn1-c1ccccc1 | x | x | x | -6 | x
Cc1ccc(OCc2ccc(C(=O)Nc3ccc(C(N)=O)cc3)o2)c([N+](=O)[O-])c1 | 8% | -13% | -9% | 25 | -9%
Cn1c(=O)c2[nH]c(COc3ccc(C(C)(C)C)cc3)nc2n(C)c1=O | 10% | 34% | 11µM* | x | 20µM*
COc1cccc(NC(=O)N2CCc3nc(NCc4cccc(Oc5ccccc5)c4)ncc3C2)c1 | x | x | x | u | -62%
Cc1cccc(CN2C(=O)NC(c3ccccc3)(c3ccccc3)C2=O)c1 | 1% | -35% | -13% | -69* | -25%
CCOC(=O)c1c(C)[nH]c(C(=O)N2CCN(C(=O)OCC)CC2)c1C | 1% | 8% | -1% | -12 | -9%
COc1ccc(CNC(=O)C(C)n2ccc3cc(S(=O)(=O)N4CCCCCC4)ccc32)cc1 (stereo not given) | -12% | -48% | 6.3µM* | -9 | -21%
O=[N+]([O-])c1ccc(-c2nc(=S)c3c(o2)CCCC3)cc1 | u | -12% | 19% | -101* | -26%
COc1ccc(NC(=O)CC2CC3CCC2C3)cc1S(=O)(=O)N1CCOCC1 (stereo not given) | x | 54% | 7% | 61 | -21%
CN1CCN(C2=Nc3ccccc3Sc3ccc(Cl)cc32)CC1 | x | x | x | x | 10%
CC1Cc2ccccc2N1C(=O)CSc1nc(-c2ccccc2)cs1 (stereo not given) | 2% | -5% | -9% | -36 | 15%
CCCCCn1c2c(c(=N)c3ccccc31)CCC2 | -6% | -12% | u | -96* | 0%
COc1ccc(/C(N)=N/OC(=O)Cc2ccc(OC)c(OC)c2)cc1 | -1% | 100% | u | -90* | x
COC(=O)c1[nH]c2ccccc2c1NC(=O)c1c(F)cccc1F | -3% | -22% | -14% | -13 | -17%
COc1ccc(/C=C/C(=O)OCC(=O)N2CC(=O)Nc3ccccc32)cc1 | -14% | -45% | -4% | -34 | 0%
O=C(COc1cccnc1[N+](=O)[O-])NCCc1ccc(Cl)cc1Cl | 1% | 30% | 8% | -64* | -8%
COCC(=O)N1[C@@H]2c3cccc(=O)n3C[C@@H]2[C@@H](CO)[C@@H]1C(=O)NCc1ccccc1F | x | x | x | 0 | x
SMILES | AmpC inh detg | AmpC no deterg | HCV inhibitor | HCMV inh | FMDV inh
Cc1cccc(C(C)C)c1NC(=O)c1c(-c2ccccc2)noc1C | 0% | -6% | 14% | -62* | 40%
CN1CCC(NC(=O)c2cccs2)CC1 | 2% | 8.9µM* | 16% | 37 | -10%
CCC(Sc1n[nH]c(=O)[nH]c1=O)C(=O)OCc1ccccc1 (stereo not given) | -1% | 6% | 10% | -37 | 1.8µM*
COC(=O)c1ccc(NS(=O)(=O)c2ccc3c(c2)n(C)c(=O)n3C)cc1 | -11% | 3% | 6% | -12 | 14%
CCOC(=O)CCS(=O)(=O)c1nc(-c2ccccc2)cc(C(F)(F)F)n1 | 1% | -12% | 10µM* | x | 20µM*
COc1ccccc1-c1ccc2n(c1=O)C[C@@H]1[C@@H](CO)[C@H](C(=O)NCCCN(C)C)N(C(C)=O)[C@H]21 | x | x | x | 3 | x
Oc1ccc(Br)cc1-c1cc(-c2ccccc2)n[nH]1 | 0% | -30% | u | 100 | 4%
COC(=O)c1ccc(COc2cccn3c(N(C)C(=O)CCC4CCCC4)c(C)nc23)cc1 | x | x | x | -33 | 35µM*
Cc1ccc(CNc2nc(NCC3CC3)nc3ccsc23)c(C)c1 | x | x | x | -77* | u
Cc1ccc(-c2nc3cccc(C)n3c2Nc2ccc3c(c2)OCO3)o1 | -3% | x | x | 4 | 8%
CCCCNc1cccc2c1S(=O)(=O)N[C@H](CC(C)C)CO2 | x | x | x | -37 | x
N#CCc1nn(-c2ccc(F)cc2)c(N)c1C#N | -11% | -40%[11.4 µM] | 5% | -61* | -3%
Cc1ccc(OCCNC(=O)c2ccc(NC(=O)CC3SC(N4CCCC4)=NC3=O)cc2)cc1 (stereo not given) | u | 221% | 1% | 10 | -28%
O=C1NC(=O)N(CCc2ccc(F)cc2)C(=O)/C1=C/c1cccs1 | u | -36% | 27% | 30 | u
CCOC(=O)/C=c1\s/c(=C\c2c(OC)ccc3ccccc23)c(=O)n1CC(=O)NCC1CCCO1 (stereo not given) | -1% | 213% | u | -95* | -5%
COCCN1CCN(c2cc(-c3ccccc3)nc3cc(-c4cccc(F)c4)nn23)CC1 | 1% | 199% | 10µM* | -18 | 14µM*
COC(=O)Cc1[nH]nc2c1C(C1C=CCCC1)C(C#N)=C(N)O2 (stereo not given) | u | -57% | u | -8 | 16µM*
COc1ccccc1CNC(=O)CSC1=NCCS1 | 1% | -20% | -7% | -61* | 21%
COc1ccccc1NC(=O)Nc1cnccn1 | -13% | -18% | -13% | -15 | -1%
COc1ccc(OC)c(/C=C/C(=O)c2ccc(Cl)cc2)c1 | -6% | -11% | u | -10 | 22µM*
CC(=O)Nc1ccc(C=C(C(C)=O)C(C)=O)cc1 | 2% | -8% | 18% | 8 | 32µM*

Screens deposited in PubChem by National Center for Advancing Translational Sciences (NCATS).
